# From PubChem BioAssay AID2567 (National Center for Advancing Translational Sciences (NCATS), 2010)
# Results filed as inconclusive are left out. Where a call stands in place of a potency, no number is given. Calls of active or inactive are those of the source. Calls follow the shape of the dose curve; as a rule, active = well fitted antagonist curve with a large enough effect in the main read-out, with a control signal flat; inconclusive = small, poorly fitted or top-dose-only effect; inactive = no such curve, though single readings can be large or run the other way.
# Molecular target: Neuropeptide S receptor (Homo sapiens) (UniProt Q6W5P4)
# Sequence (Q6W5P4 whole entry, looked up): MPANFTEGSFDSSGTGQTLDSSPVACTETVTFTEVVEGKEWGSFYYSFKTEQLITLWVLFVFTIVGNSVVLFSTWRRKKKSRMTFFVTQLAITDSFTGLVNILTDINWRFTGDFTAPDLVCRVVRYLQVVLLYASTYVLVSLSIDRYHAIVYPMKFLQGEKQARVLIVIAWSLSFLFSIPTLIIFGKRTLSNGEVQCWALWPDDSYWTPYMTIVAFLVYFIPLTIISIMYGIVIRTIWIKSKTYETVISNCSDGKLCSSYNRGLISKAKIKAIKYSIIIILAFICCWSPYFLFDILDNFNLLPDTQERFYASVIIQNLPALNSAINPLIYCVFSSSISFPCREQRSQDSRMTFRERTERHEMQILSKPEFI
# Test: Confirmation Concentration-Response Assay for Antagonists of the Neuropeptide S Receptor: Calcium Signal Transduction, SAR for Probe
# Settings: CHO-NPSR cells, NPS-induced calcium fluorescence, FDSS; series mostly up to 19.3 µM
# Summary of the method: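 CHO cells stably expressing human NPSR, loaded with calcium dye; compounds added, then stimulated with NPS (60 nM in stimulation reagent). Fluorescence (Ex 480, Em 520–560 nm) recorded kinetically on FDSS; AC50 from Hill fit.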
row,SMILES,Potency
1,COc1ccc(C2c3c(nc(CCCc4ccccc4)[nH]c3=O)Oc3ccc4ccccc4c32)cc1OC (stereo unspecified),inactive
2,COc1ccc(C2c3c(ncn(CCCc4ccccc4)c3=N)Oc3ccc4ccccc4c32)cc1OC (stereo unspecified),inactive
3,COc1cccc(C2c3c(ncn(-c4cccc(Cl)c4)c3=N)Oc3ccc4ccccc4c32)c1 (stereo unspecified),8.74 µM (active)
4,Oc1ccc(N=Nc2nccs2)c(O)c1,inactive
5,CCCN1C(=O)/C(=C\C=C2/C=CN(CC)c3ccccc32)SC1=S,inactive
6,COc1ccc(C(=O)N(Cc2ccco2)Cc2cccs2)c(O)c1,inactive
7,Cc1c(P(=S)(c2ccccc2)c2ccccc2)c2ccccc2n1C(=O)Cc1ccccc1,inactive
8,COc1cccc(C2c3c(ncn(-c4cccc(OC)c4)c3=N)Oc3ccc4ccccc4c32)c1 (stereo unspecified),5.52 µM (active)
9,Cn1nc(-c2ccc(Cl)cc2)nc2c(=O)n(C)c(=O)nc1-2,inactive
10,COc1ccc(C2c3c(ncn(Cc4ccccc4)c3=N)Oc3ccc4ccccc4c32)cc1OC (stereo unspecified),1.39 µM (active)
11,CC1(C)O[C@@H]2C[C@H]3[C@@H]4C[C@H](F)C5=CC(=O)CC[C@]5(C)[C@H]4[C@@H](O)C[C@]3(C)[C@]2(C(=O)CO)O1,inactive
12,COc1ccc(C2c3c(N)nc(Cc4ccccc4)nc3Oc3ccc4ccccc4c32)cc1OC (stereo unspecified),inactive
13,Cc1cc(C)n(-c2nc(NC(C)C)nc(NC(C)C)n2)n1,inactive
14,COc1cccc(C2c3c(ncn(-c4cccc(C)c4)c3=N)Oc3ccc4ccccc4c32)c1 (stereo unspecified),4.38 µM (active)
15,Cc1c(P(=S)(c2ccccc2)c2ccccc2)c2ccccc2n1C/C=C/c1ccccc1,inactive
16,CCOC(=O)c1cnc(-n2nc(C)cc2C)nc1Nc1ccc(C)cc1,inactive

row,SMILES,Potency
1,COc1cccc(N2CCN(c3ncnc4c3[nH]c3ccc(F)cc34)CC2C)c1 (stereo unspecified),0.631 µM (active)
2,C/C(=N\NC(=S)NC1CCCCC1)c1c(F)cccc1F,inactive
3,COc1ccc(C2c3c(n(Cc4ccccc4)cnc3=N)Oc3ccc4ccccc4c32)cc1OC (stereo unspecified),inactive
4,Cc1c(P(=S)(c2ccccc2)c2ccccc2)c2ccccc2n1Cc1ccccc1,inactive
5,COc1ccc(C2c3c(nc(C)[nH]c3=O)Oc3ccc4ccccc4c32)cc1OC (stereo unspecified),inactive
6,O=P(c1ccccc1)(c1ccccc1)c1cnc2ccccn12,inactive
7,CN(C)c1nc(=Nc2cccc(Cl)c2)ss1,inactive
8,COc1cccc(C2c3c(ncn(-c4ccccc4-c4ccccc4)c3=N)Oc3ccc4ccccc4c32)c1 (stereo unspecified),inactive
9,S=C(Nc1ccccc1)Nc1nccs1,inactive
10,CC(C)Cc1nc(N2CCN(C(=O)c3ccccc3)CC2)c(C#N)c2c1CCC2,inactive
11,CCC(C)n1c(=O)c(C(=O)Nc2ccccc2S(N)(=O)=O)c(O)c2ccccc21 (stereo unspecified),inactive
12,CCOC(=O)c1cnc(-n2nc(C)cc2C)nc1NC1CCCC1,2.82 µM (active)
13,Cc1ccc(Nc2cc(C)nn2-c2nc(C)cc(C)n2)cc1,inactive
14,COc1cccc(C2c3c(ncn(-c4cccc(F)c4)c3=N)Oc3ccc4ccccc4c32)c1 (stereo unspecified),0.22 µM (active)
15,COc1cccc(C2c3c(ncn(-c4ccc(C)cc4)c3=N)Oc3ccc4ccccc4c32)c1 (stereo unspecified),3.48 µM (active)
